# In all, about 5,500 compounds went through this assay and about 2,000 (36%) were called active. About 18% were inconclusive and are not listed. The list shows a part of the results. Values without a mark were called inactive. Rule as the data show it: active = normalized growth mostly below about 0.91 (no sharp cut-off); inconclusive = no clear call, values can overlap the other calls; inactive = mostly above about 0.92.
# Assay: chemical genetic growth profiling, strain panel (AID 1159580);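 also: tested at 20 µM; growth read once vehicle control cultures reached saturation at 30 °C; 1 = growth at the plate median or of vehicle wells; lower values mean less growth of the strain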
# Conditions: growth OD
# [1] = S. cerevisiae deletion strains, locus YAL013W, strain DEP1, hits give low values
# [2] = S. cerevisiae deletion strains, locus YBR229C, strain ROT2, hits give low values
# [3] = S. cerevisiae deletion strains, locus YCL061C, strain MRC1, hits give low values
# [4] = S. cerevisiae deletion strains, locus YDL101C, strain DUN1, hits give low values
# [5] = S. cerevisiae deletion strains, locus YDR150W, strain NUM1, hits give low values
# [6] = S. cerevisiae deletion strains, locus YEL061C, strain CIN8, hits give low values
# [7] = S. cerevisiae deletion strains, locus YGR078C, strain PAC10, hits give low values
# [8] = S. cerevisiae deletion strains, locus YHR030C, strain SLT2, hits give low values
# [9] = S. cerevisiae deletion strains, locus YHR087W, strain rtc3, hits give low values
# [10] = S. cerevisiae deletion strains, locus YJR043C, strain POL32, hits give low values
# [11] = S. cerevisiae deletion strains, locus YJR075W, strain HOC1, hits give low values
# [12] = S. cerevisiae deletion strains, locus YLR039C, strain RIC1, hits give low values
# [13] = S. cerevisiae deletion strains, locus YLR058C, strain SHM2 (second series), hits give low values
# [14] = S. cerevisiae deletion strains, locus YLR085C, strain ARP6, hits give low values
# [15] = S. cerevisiae deletion strains, locus YLR262C, strain YPT6, hits give low values
# [16] = S. cerevisiae deletion strains, locus YML094W, strain GIM5, hits give low values
# [17] = S. cerevisiae deletion strains, locus YMR219W, strain ESC1, hits give low values
# [18] = S. cerevisiae deletion strains, locus YMR263W, strain SAP30, hits give low values
# [19] = S. cerevisiae deletion strains, locus YNL153C, strain GIM3, hits give low values
# [20] = S. cerevisiae deletion strains, locus YNL298W, strain CLA4 (second series), hits give low values
# [21] = S. cerevisiae deletion strains, locus YNL322C, strain KRE1, hits give low values
# [22] = S. cerevisiae deletion strains, locus YNR030W, strain Alg12, hits give low values
# [23] = S. cerevisiae deletion strains, locus YPL055C, strain LGE1, hits give low values
# [24] = S. cerevisiae deletion strains, locus YPL241C, strain CIN2, hits give low values
# [25] = S. cerevisiae deletion strains, locus YPR135W, strain CTF4, hits give low values
# [26] = S. cerevisiae deletion strains, locus YDL134C, strain PPH21, hits give low values
# [27] = S. cerevisiae deletion strains, locus YMR307W, strain GAS1, hits give low values
structure (smiles),measurement,setting,value
CCCc1cnc(N2CCCN(C(=S)Nc3cccnc3)CC2)nc1,normalized growth,[1],0.998
same,normalized growth,[2],0.997
same,normalized growth,[3],1.01
same,normalized growth,[4],1.06
same,normalized growth,[5],1.03
same,normalized growth,[6],0.959
same,normalized growth,[7],1.02
same,normalized growth,[8],1.05
same,normalized growth,[9],0.992
same,normalized growth,[10],1.03
same,normalized growth,[11],1.03
same,normalized growth,[12],1
same,normalized growth,[13],0.996
same,normalized growth,[14],1.04
same,normalized growth,[15],1.01
same,normalized growth,[16],1.02
same,normalized growth,[17],1.01
same,normalized growth,[18],1.03
same,normalized growth,[19],1.02
same,normalized growth,[20],0.999
same,normalized growth,[21],0.987
same,normalized growth,[22],1.01
same,normalized growth,[23],1.02
same,normalized growth,[24],1.02
same,normalized growth,[25],1.07
CSC(=NC#N)N1CCN(c2ccc([N+](=O)[O-])cn2)CC1,normalized growth,[1],0.997
same,normalized growth,[2],1.01
same,normalized growth,[3],1
same,normalized growth,[4],1.02
same,normalized growth,[26],0.987
same,normalized growth,[5],1.07
same,normalized growth,[6],0.957
same,normalized growth,[7],0.996
same,normalized growth,[8],0.958
same,normalized growth,[9],0.991
same,normalized growth,"S. cerevisiae deletion strains, locus YJL187C, strain SWE1, hits give low values",0.993
same,normalized growth,[10],1.01
same,normalized growth,[11],1.01
same,normalized growth,[12],0.986
same,normalized growth,[13],0.989
same,normalized growth,[14],0.933
same,normalized growth,[15],0.978
same,normalized growth,[16],0.966
same,normalized growth,[17],0.996
same,normalized growth,[18],1.01
same,normalized growth,[27],1.1
same,normalized growth,[19],1
same,normalized growth,[20],0.978
same,normalized growth,[21],0.99
same,normalized growth,[22],0.954
same,normalized growth,[23],1.08
same,normalized growth,[24],0.99
same,normalized growth,[25],1.09
same,normalized growth,"S. cerevisiae strains, strain wild type, hits give low values",0.983
FC(F)(F)c1ccnc(N2CCCN(C(=S)Nc3ccc(Cl)cc3Cl)CC2)n1,normalized growth,"S. cerevisiae deletion strains, locus YAR019C, strain CDC15, hits give low values",0.974
same,normalized growth,"S. cerevisiae deletion strains, locus YBL105C, strain PKC1, hits give low values",0.977
same,normalized growth,"S. cerevisiae deletion strains, locus YBR135W, strain CKS1, hits give low values",0.972
same,normalized growth,"S. cerevisiae deletion strains, locus YBR136W, strain MEC1, hits give low values",0.973
same,normalized growth,"S. cerevisiae deletion strains, locus YBR160W, strain CDC28, hits give low values",0.974
same,normalized growth,"S. cerevisiae deletion strains, locus YDL017W, strain CDC7, hits give low values",0.966
same,normalized growth,"S. cerevisiae deletion strains, locus YDL028C, strain MPS1, hits give low values",0.975
same,normalized growth,[4],0.975
same,normalized growth,"S. cerevisiae deletion strains, locus YDL108W, strain KIN28, hits give low values",0.975
same,normalized growth,"S. cerevisiae deletion strains, locus YDL132W, strain cdc53, hits give low values",0.977
same,normalized growth,"S. cerevisiae deletion strains, locus YDL214C, strain PRR2, hits give low values",0.966
same,normalized growth,"S. cerevisiae deletion strains, locus YDR052C, strain DBF4, hits give low values",0.972
same,normalized growth,"S. cerevisiae deletion strains, locus YDR054C, strain cdc34, hits give low values",0.976
same,normalized growth,"S. cerevisiae deletion strains, locus YDR226W, strain ADK1, hits give low values",0.982
same,normalized growth,"S. cerevisiae deletion strains, locus YDR477W, strain SNF1, hits give low values",0.985
same,normalized growth,"S. cerevisiae deletion strains, locus YER123W, strain YCK3, hits give low values",1
same,normalized growth,"S. cerevisiae deletion strains, locus YER133W, strain GLC7, hits give low values",0.993
same,normalized growth,"S. cerevisiae deletion strains, locus YFL009W, strain cdc4, hits give low values",0.98
same,normalized growth,"S. cerevisiae deletion strains, locus YFL029C, strain CAK1, hits give low values",0.963
same,normalized growth,"S. cerevisiae deletion strains, locus YFR003C, strain YPI1, hits give low values",0.972
same,normalized growth,"S. cerevisiae deletion strains, locus YFR019W, strain FAB1, hits give low values",0.996
same,normalized growth,"S. cerevisiae deletion strains, locus YFR028C, strain CDC14, hits give low values",0.979
same,normalized growth,"S. cerevisiae deletion strains, locus YGR040W, strain KSS1, hits give low values",0.985
same,normalized growth,"S. cerevisiae deletion strains, locus YGR052W, strain FMP48, hits give low values",1.04
same,normalized growth,"S. cerevisiae deletion strains, locus YGR092W, strain DBF2, hits give low values",0.9
same,normalized growth,[8],0.712 (active)
same,normalized growth,"S. cerevisiae deletion strains, locus YHR079C, strain IRE1, hits give low values",0.848
same,normalized growth,"S. cerevisiae deletion strains, locus YHR082C, strain KSP1, hits give low values",1.08
same,normalized growth,"S. cerevisiae deletion strains, locus YHR205W, strain SCH9, hits give low values",0.946
same,normalized growth,"S. cerevisiae deletion strains, locus YIL147C, strain SLN1, hits give low values",0.972
same,normalized growth,"S. cerevisiae deletion strains, locus YJL095W, strain BCK1, hits give low values",0.942
same,normalized growth,"S. cerevisiae deletion strains, locus YJL128C, strain PBS2, hits give low values",0.978
same,normalized growth,"S. cerevisiae deletion strains, locus YJL157C, strain FAR1, hits give low values",0.981
same,normalized growth,"S. cerevisiae deletion strains, locus YJR016C, strain ILV3, hits give low values",0.989
same,normalized growth,"S. cerevisiae deletion strains, locus YJR066W, strain TOR1 (second series), hits give low values",0.953
same,normalized growth,"S. cerevisiae deletion strains, locus YJR066W, strain TOR1, hits give low values",1.03
same,normalized growth,"S. cerevisiae deletion strains, locus YKL048C, strain ELM1, hits give low values",0.961
same,normalized growth,"S. cerevisiae deletion strains, locus YKL067W, strain YNK1, hits give low values",0.973
same,normalized growth,"S. cerevisiae deletion strains, locus YKL101W, strain HSL1, hits give low values",0.958
same,normalized growth,"S. cerevisiae deletion strains, locus YKL193C, strain SDS22, hits give low values",0.978
same,normalized growth,"S. cerevisiae deletion strains, locus YKL203C, strain TOR2, hits give low values",1.02
same,normalized growth,"S. cerevisiae deletion strains, locus YLR113W, strain HOG1, hits give low values",0.689 (active)
same,normalized growth,"S. cerevisiae deletion strains, locus YLR133W, strain CKI1, hits give low values",0.979
same,normalized growth,"S. cerevisiae deletion strains, locus YLR403W, strain SFP1, hits give low values",0.982
same,normalized growth,"S. cerevisiae deletion strains, locus YML070W, strain DAK1, hits give low values",0.972
same,normalized growth,"S. cerevisiae deletion strains, locus YMR001C, strain CDC5, hits give low values",0.971
same,normalized growth,"S. cerevisiae deletion strains, locus YMR205C, strain PFK2 (second series), hits give low values",0.968
same,normalized growth,"S. cerevisiae deletion strains, locus YMR277W, strain FCP1, hits give low values",0.973
same,normalized growth,"S. cerevisiae deletion strains, locus YNL006W, strain LST8, hits give low values",0.98
same,normalized growth,"S. cerevisiae deletion strains, locus YNL020C, strain ARK1, hits give low values",0.966
same,normalized growth,"S. cerevisiae deletion strains, locus YNL161W, strain CBK1, hits give low values",0.982
same,normalized growth,"S. cerevisiae deletion strains, locus YNL183C, strain NPR1, hits give low values",1.01
same,normalized growth,"S. cerevisiae deletion strains, locus YNL207W, strain RIO2, hits give low values",0.964
same,normalized growth,"S. cerevisiae deletion strains, locus YNL222W, strain SSU72, hits give low values",0.978
same,normalized growth,"S. cerevisiae deletion strains, locus YNL307C, strain MCK1 (second series), hits give low values",0.95
same,normalized growth,"S. cerevisiae deletion strains, locus YOL078W, strain AVO1, hits give low values",0.986
same,normalized growth,"S. cerevisiae deletion strains, locus YOL136C, strain PFK27, hits give low values",0.959
same,normalized growth,"S. cerevisiae deletion strains, locus YOR061W, strain CKA2, hits give low values",0.961
same,normalized growth,"S. cerevisiae deletion strains, locus YOR119C, strain RIO1, hits give low values",1.06
same,normalized growth,"S. cerevisiae deletion strains, locus YOR231W, strain MKK1, hits give low values",0.873
same,normalized growth,"S. cerevisiae deletion strains, locus YOR329C, strain SCD5, hits give low values",0.973
same,normalized growth,"S. cerevisiae deletion strains, locus YPL031C, strain PHO85, hits give low values",0.975
same,normalized growth,"S. cerevisiae deletion strains, locus YPL153C, strain RAD53, hits give low values",0.982
same,normalized growth,"S. cerevisiae deletion strains, locus YPL204W, strain HRR25, hits give low values",0.966
same,normalized growth,"S. cerevisiae deletion strains, locus YPL209C, strain IPL1, hits give low values",0.973
same,normalized growth,"S. cerevisiae deletion strains, locus YPL256C, strain CLN2, hits give low values",0.777 (active)
same,normalized growth,"S. cerevisiae deletion strains, locus YPR025C, strain CCL1, hits give low values",0.976
same,normalized growth,"S. cerevisiae deletion strains, locus YPR106W, strain ISR1, hits give low values",0.977
same,normalized growth,"S. cerevisiae deletion strains, locus YPR111W, strain DBF20, hits give low values",0.96
same,normalized growth,"S. cerevisiae deletion strains, strain NNK1, hits give low values",0.962
same,normalized growth,"S. cerevisiae deletion strains, strain TSCII, hits give low values",0.978
O=[N+]([O-])c1ccc(N2CCCN(C(=S)Nc3ccc(Cl)cc3Cl)CC2)nc1,normalized growth,[1],0.966
same,normalized growth,[2],0.96
same,normalized growth,[3],0.956
same,normalized growth,[4],0.942
same,normalized growth,[26],0.979
same,normalized growth,[5],0.886
same,normalized growth,[6],0.912
same,normalized growth,[7],0.961
same,normalized growth,"S. cerevisiae deletion strains, locus YGR229C, strain SMI1, hits give low values",0.989
same,normalized growth,[8],0.422 (active)
same,normalized growth,[9],0.906 (active)
same,normalized growth,[10],0.984
same,normalized growth,[11],0.937
same,normalized growth,[12],0.628 (active)
same,normalized growth,[13],0.96
same,normalized growth,[14],0.543 (active)
same,normalized growth,[15],0.686 (active)
same,normalized growth,[16],0.932
same,normalized growth,[17],0.982
same,normalized growth,[27],0.433 (active)
same,normalized growth,[19],0.98
same,normalized growth,[20],0.831 (active)
same,normalized growth,[21],0.98
same,normalized growth,[22],0.8 (active)
same,normalized growth,"S. cerevisiae deletion strains, locus YOL006C, strain TOP1, hits give low values",0.831
same,normalized growth,[23],0.928
same,normalized growth,[24],0.866
same,normalized growth,[25],0.337 (active)
